Assay outcomes deposited in PubChem by National Center for Advancing Translational Sciences (NCATS).
Most compounds without a hit are left out; they make up all but 9.4% or so of the library.
HTT cytoprotect = cytoprotection in Huntington HTT-Q103 PC12 cell model; PC12 HTT-Q103 induced, cytoprotection, ATP luminescence, 40 h; Potency, µM (top dose mostly 56.4 µM), inactives show cytoprotection (ATP increase), usual class: activators; 230,000 compounds, 0.14% hits; also: potency is read from the fitted curve at half-maximal effect; % of control where 0% means no effect; nearly all actives have a fitted effect of over 45% in size
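Quantitative HTS on tebufenozide-induced (100 nM) PC12 cells expressing HTTQ103 exon 1–GFP; compounds tested as a concentration series; survival measured via cellular ATP.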
ALDH1A1 block = ALDH1A1 (human) enzyme inhibition; P00352; Purified ALDH1A1, NADH fluorescence, propionaldehyde substrate; Potency, µM (top dose mostly 75.3 µM), without a hit: at the highest dose activity, negative = inhibition, most hits filed as inhibitors; 220,000 compounds, 7.3% hits; AID 1030; active = well fitted inhibition curve with a large enough effect, not every such curve was filed as active; inconclusive = small, poorly fitted or top-dose-only effect, or another doubt; inactive = no such curve, though single readings can be large or run the other way;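 also: potency is read from the fitted curve at half-maximal effect; plate controls were no enzyme wells and a reference inhibitor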
Target sequence (P00352 whole entry, looked up): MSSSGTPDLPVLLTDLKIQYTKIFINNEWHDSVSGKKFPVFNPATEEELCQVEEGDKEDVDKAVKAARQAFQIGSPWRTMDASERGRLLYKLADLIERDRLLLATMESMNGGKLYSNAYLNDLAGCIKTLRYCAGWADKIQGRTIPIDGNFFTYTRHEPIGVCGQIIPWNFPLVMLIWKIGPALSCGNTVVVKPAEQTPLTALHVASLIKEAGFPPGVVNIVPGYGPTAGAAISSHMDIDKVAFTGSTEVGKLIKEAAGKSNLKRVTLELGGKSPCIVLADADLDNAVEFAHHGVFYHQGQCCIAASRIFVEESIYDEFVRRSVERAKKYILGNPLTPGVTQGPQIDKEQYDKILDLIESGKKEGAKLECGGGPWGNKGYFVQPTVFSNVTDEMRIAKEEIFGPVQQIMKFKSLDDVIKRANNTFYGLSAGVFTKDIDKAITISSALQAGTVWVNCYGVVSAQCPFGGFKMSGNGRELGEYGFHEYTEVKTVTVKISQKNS
IMPase cell inh = IMPase inhibition in cells | P97697 | CHO-M1 cells, IP1 accumulation, HTRF TR-FRET ratio | inhibition (IP1 accumulation), % at 46.1 µM | 120,000 tested, under 10 active; active = well fitted curve in the direction sought with a large enough effect in the signal ratio, not every such curve was filed as active; inconclusive = small, poorly fitted or top-dose-only effect, or a change in a side signal; inactive = no such curve, though single readings can be large or run the other way; the % refers to the signal ratio;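 also: cells stimulated with carbachol in lithium chloride buffer; plate controls were DMSO basal wells for no effect and reference inhibitor wells for full effect; higher means more IMPase inhibition seen as more IP1 and lower FRET ratio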
Target sequence (P97697 whole entry, looked up): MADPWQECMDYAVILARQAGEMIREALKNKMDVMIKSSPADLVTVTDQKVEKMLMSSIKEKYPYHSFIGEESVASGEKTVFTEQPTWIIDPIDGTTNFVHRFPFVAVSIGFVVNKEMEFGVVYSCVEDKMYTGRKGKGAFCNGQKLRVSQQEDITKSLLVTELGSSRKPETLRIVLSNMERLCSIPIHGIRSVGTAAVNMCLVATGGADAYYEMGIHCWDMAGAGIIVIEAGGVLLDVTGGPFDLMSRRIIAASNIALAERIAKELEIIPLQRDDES
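Elevated IP1 in lysates lowers TR-FRET signal (665/620 ratio and 620 channel reported). Cells were CHO-M1, given carbachol (50 uM as added) plus 50mM LiCl, pH 7.4, 30 min, 37C; compounds titrated up to 46 uM; AC50 by Hill equation.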
HttQ103 aggreg = mutant huntingtin aggregation inhibition; Potency, µM (series often up to 46.1 µM), for the others: top-dose activity change, negative = inhibition, actives largely listed as inhibitors; 220,000 compounds, 1.1% hits; PC12 HttQ103-GFP aggregates, Acumen cytometry, 40 h; also: potency is read from the fitted curve at half-maximal effect; % is scaled to controls: 0 for no effect and ±100 for the full control effect; nearly all actives have a fitted effect of over 60% in size
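Aggregates are detected as GFP objects 1–25 µm with signal 6 STDEV over background in lysates of induced PC12 cells. These carry Huntingtin exon 1 with 103 glutamines fused to GFP under an ecdysone promoter; compounds titrated.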
IMPase Li inh = membrane-permeable IMPase blocker, potentiated with lithium. CHO-M1 cells, IP1 TR-FRET (IP-One), carbachol + lithium. Potency, µM (series often up to 59.4 µM), without a hit: at the highest dose activity, negative = IMPase inhibition, usual class: inhibitors. 210,000 compounds, 0.35% hits. AID 1457;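 also: IP1 builds up when IMPase is blocked and the TR-FRET signal falls; potency is read from the fitted curve at half-maximal effect; plate controls were basal vehicle for no effect and high inhibitor control for full effect; nearly all actives have a fitted effect of over 50% in size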
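Test compounds were applied to CHO-M1 cells previously cultured for 16–30 h at 2000 per well. A small lithium amount accompanied them; after 30 min at 37C, IP1 was quantified by TR-FRET.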
HPGD block = inhibitors of human 15-hydroxyprostaglandin dehydrogenase (HPGD); P15428; purified HPGD, NADH fluorescence kinetic, PGE2 substrate; Potency, µM, without a hit: at the top dose activity change, negative = inhibition, most hits filed as inhibitors; 150,000 compounds, 4.3% hits; AID 894; active = well fitted inhibition curve with a large enough effect, not every such curve was filed as active; inconclusive = small, poorly fitted or top-dose-only effect, or another doubt; inactive = no such curve, though single readings can be large or run the other way; also: potency is read from the fitted curve at half-maximal effect; % is scaled to controls: 0 for no effect and ±100 for the full control effect
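20 nM HPGD preincubated 15 min at room temperature with compound in 50 mM Tris-HCl pH 8, 0.01% Tween 20. Started with 1 mM NAD+ and 30 uM prostaglandin E2; NADH fluorescence (360/450 nm) read 5 times over 30-s intervals, last minus first.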
Numbers without * were called inactive; ? = inconclusive; . = no result shown; [ ] = another dose, or the depositor's remark. Unless noted, calls follow the shape of the dose curve; as a rule, active = well fitted curve in the direction sought with a large enough effect; inconclusive = small, poorly fitted or top-dose-only effect, or another doubt; inactive = no such curve, though single readings can be large; an effect the other way counts as inactive or inconclusive.

SMILES	HTT cytoprotect	ALDH1A1 block	IMPase cell inh	HttQ103 aggreg	IMPase Li inh	HPGD block
COc1ccccc1NC(=S)NCCSc1ccc(Cl)cc1	14%[10 µM]	0%	13	9%	3%	-10%
C[C@]12CC[C@H]3c4ccc(O)cc4CC[C@@H]3[C@H]1CC[C@@H]2OC(=O)CCc1ccccc1	-1%[10 µM]	-1%[13.5 µM]	.	.	-1%	-10%
Cc1cc(=O)n(CC=C(Cl)Cl)c2ccccc12	-19%	?	1	5%[9.22 µM]	11%[38.3 µM]	7.9µM*
CCn1c(NCc2cc(OC)ccc2OC)nc2ccccc21	-32%	-12%	-2	8%	5%[38.3 µM]	-9%
CC(C)CNc1nc(N)[nH]c(=O)c1NC=O	-3%[10 µM]	22%[13.5 µM]	.	.	-14%	-7%
Cc1ccc(N/N=C(/Sc2nnnn2-c2ccccc2)C(=O)c2ccccc2)cc1	.	3.2µM*	.	10%	6%	-12%
C#CCn1cc(/C=N/NC(=O)COc2cccc3cccnc23)c2ccccc21	27%[10 µM]	10µM*	.	-4%	-1%	-21%
COc1ccc2cc(C(c3nnnn3Cc3ccccc3)N3CCCCCC3)c(=O)[nH]c2c1 (centres undefined)	-28%[10 µM]	14µM*	?	24%	-1%[38.3 µM]	-8%
NS(=O)(=O)c1ccc(NC=C2C(=O)OC3(CCCCC3)OC2=O)cc1	-9%	1.9µM*	?	1%	-2%[38.3 µM]	35µM*
O=C(c1ccc(NS(=O)(=O)c2ccccc2)cc1)N1CCCC1	-22%[0.074 µM]	?	3	-3%	29%[38.3 µM]	18µM*
O=C(Nc1ccc2c(c1)OCCO2)c1cccs1	-2%[1.9 µM]	?	5	3%	-1%	20µM*
COc1ccc(CCCc2nnc(SCC(=O)Nc3ccc(C)cc3)o2)cc1	.	.	5	.	.	.
CCC(=O)Nc1ccc(Cl)c(NC(=O)c2cccc(OC)c2)c1	-48%	-10%	.	-5%[9.22 µM]	1%	.
Cc1cccc(CN2CCN(CC(=O)NCCc3ccc(Cl)cc3)C2=O)c1	.	.	10	.	.	.
O=C(NN=C1c2ccccc2-c2ccccc21)c1cccc(Br)c1	-6%[10 µM]	2%	2	-18%	12%	-15%
O=C(CN1C(=O)c2ccccc2C1=O)Nc1nccs1	20%[10 µM]	.	.	-24%[9.22 µM]	.	.
CCN1C(=O)C(CC(=O)Nc2ccc(OC)cc2)N(CCc2ccccc2)C1=S (centres undefined)	-50%	2µM*	.	-22%	8%	.
C=CCn1c(NC(=O)c2ccccc2Cl)c(C#N)c2nc3ccccc3nc21	-45%	?	-9	16µM*	-23%[38.3 µM]	?
NNC(=O)c1ccncc1	-6%	-3%	-5[20.6 µM]	8%	-4%	-12%
Cc1ccc(Nc2c(-c3ccncc3)nc3ccc(C)cn23)cc1	.	.	11	.	.	.
Cc1ccc(C2C(C(=O)c3sc(C)nc3C)=C(O)C(=O)N2CCN2CCOCC2)o1 (centres undefined)	-10%[0.074 µM]	?	2	19%	-2%[38.3 µM]	-6%
Cc1c(NC(=O)c2ccc(OC(C)C)cc2)cccc1-c1nc2ncccc2o1	.	.	-2	.	.	.
COC(=O)[C@@H]1C[C@H]1[C@@H](NC(=O)c1cnccn1)c1ccccc1	-7%	3%	.	.	3%	-4%
COc1ccccc1N1CCN(CCCCN2C(=O)c3ccccc3C2=O)CC1	-15%	13µM*	0	.	19%	-25%
COCCn1c(=O)c(-c2ccc(Cl)cc2)nc2cnc(N3CCNCC3)nc21	-58%	?	.	.	8%	.
SMILES	HTT cytoprotect	ALDH1A1 block	IMPase cell inh	HttQ103 aggreg	IMPase Li inh	HPGD block
Nc1ccc2c3c(cccc13)C(=O)N(c1ccccc1)C2=O	-18%	28µM*	.	?	-7%	.
CN1CCN(Cc2c(O)ccc3cc(Br)ccc23)CC1	-22%	25µM*	.	18%	-1%	.
CCOc1ccccc1C(=O)NC(C(=O)NCc1ccccc1OC)C(C)C (centres undefined)	-31%	5%	.	-22%	1%	.
CC1CC(=O)C2=C(C1)OC(N)=C(C#N)C2c1coc2ccccc2c1=O (centres undefined)	9%[1.9 µM]	18µM*	-5	7%	16%[38.3 µM]	-7%
CCc1ccc(NC(=O)CC2C(=O)Nc3c2c(=O)n(C)c(=O)n3C)cc1 (centres undefined)	-35%	100µM*	3	-16%	-10%[38.3 µM]	-19%
CN(C)CN1C(=O)S/C(=C2/C(=O)N(CN(C)C)c3ccccc32)C1=O	7%[10 µM]	-2%[13.5 µM]	.	.	10%	0%
Cc1ccc2[nH]c(=O)c(C(c3nnnn3C3CCCC3)N(Cc3cccnc3)Cc3ccco3)cc2c1 (centres undefined)	-41%	4.5µM*	10	-8%	19%[38.3 µM]	-4%
Cc1[nH]c(=S)sc1Cc1ccc(F)cc1	5%[10 µM]	?	.	4%	-2%	16µM*
COC(=O)c1sc(NC(=O)c2c(OC)cccc2OC)c(C#N)c1C	-5%[10 µM]	?	.	1%[9.22 µM]	11µM*	.
CCc1cc(-c2n[nH]c(=S)n2-c2ccccc2C)cs1	-18%	8.9µM*	3	-9%	-8%[38.3 µM]	?
O=C(O)[C@H]1CCCC[C@@H]1c1c2ccc(=O)c(O)c-2oc2c(O)c(O)ccc12	-12%[10 µM]	-9%[13.5 µM]	.	.	2%	4.5µM*
OB(O)c1csc2ccccc12	-47%	0%	.	.	-7%	-5%
CCOC(=O)OCC1OC(C#Cc2ccc(Br)cc2)C=CC1OC(=O)OCC (centres undefined)	-11%[10 µM]	-19%[13.5 µM]	.	.	.	.
COc1cccc(-c2nnc(SCC(=O)NC3CCCCC3)o2)c1	.	.	8	.	.	.
Cc1c(C(=O)c2ccc(N(C)C)cc2)c2ccccn2c1CCC#N	-48%	16µM*	.	-14%	-5%	.
COc1ccccc1-c1cc(C(=O)Nc2ccc(F)cc2F)no1	-50%	?	?	7%	8.9µM*	?
Cn1cnc2cc(OC(=O)c3ccccc3)ccc21	-19%	-9%	-7	-9%	11%[38.3 µM]	-7%
Cc1ccc(SCCNC(=O)/C=C/c2ccc(Cl)cc2)cc1	-3%[10 µM]	-14%	.	-5%	3%	-13%
O=C1c2ccccc2C(=O)c2c1ccc(O)c2O	6%[1.9 µM]	?	?	-16%	61%	28µM*
COc1ccc2cc(CN(CCc3ccccc3)Cc3nnnn3Cc3ccco3)c(=O)[nH]c2c1	-3%[10 µM]	0.079µM*	8	-4%	-3%[38.3 µM]	-12%
O=C(c1cccs1)N1CCN(c2ccc(F)cc2)CC1	11%	4%	1	10%	34%[38.3 µM]	-1%
